Gal4-VP16 FLuc = inhibits Gal4-VP16 luciferase reporter, ROR gamma counter-screen | Drosophila S2 Gal4-VP16 UAS-luciferase, luminescence, 20 h | Potency, µM (doses to about 53.6 µM), without a hit: at the highest dose activity, negative = inhibition, actives largely listed as inhibitors | actives 3.5% (n = 310,000);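 note: Gal4-VP16 expression switched on by copper sulfate through the metallothionein promoter; potency is the fitted concentration of half-maximal effect; % is set by controls: 0 for no effect and ±100 for the full control effect; nearly all actives have a fitted effect of over 50% in size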
MCF10A rerep = inducers of DNA re-replication in MCF 10A breast cells. MCF 10A DNA re-replication, Hoechst nuclear intensity, 48 h. Potency, µM (series often up to 46.1 µM), for the others: at the highest dose activity, positive = re-replication, actives largely listed as activators. actives 2.9% (n = 350,000); note: potency is the fitted concentration of half-maximal effect; % of control where 0% means no effect; nearly all actives have a fitted effect of over 50% in size
RORgamma inh = inhibitors of mouse ROR gamma transcriptional activity; P51450; Drosophila S2 Gal4-RORgamma UAS-luciferase reporter, 20 h; Potency, µM (doses to about 53.6 µM), for the others: at the highest dose activity change, negative = inhibition, hits mostly inhibitors; actives 5.4% (n = 310,000); note: potency is the fitted concentration of half-maximal effect; % is set by controls: 0 for no effect and ±100 for the full control effect; nearly all actives have a fitted effect of over 60% in size
Target sequence (P51450 whole entry, looked up, the tested form may be a part): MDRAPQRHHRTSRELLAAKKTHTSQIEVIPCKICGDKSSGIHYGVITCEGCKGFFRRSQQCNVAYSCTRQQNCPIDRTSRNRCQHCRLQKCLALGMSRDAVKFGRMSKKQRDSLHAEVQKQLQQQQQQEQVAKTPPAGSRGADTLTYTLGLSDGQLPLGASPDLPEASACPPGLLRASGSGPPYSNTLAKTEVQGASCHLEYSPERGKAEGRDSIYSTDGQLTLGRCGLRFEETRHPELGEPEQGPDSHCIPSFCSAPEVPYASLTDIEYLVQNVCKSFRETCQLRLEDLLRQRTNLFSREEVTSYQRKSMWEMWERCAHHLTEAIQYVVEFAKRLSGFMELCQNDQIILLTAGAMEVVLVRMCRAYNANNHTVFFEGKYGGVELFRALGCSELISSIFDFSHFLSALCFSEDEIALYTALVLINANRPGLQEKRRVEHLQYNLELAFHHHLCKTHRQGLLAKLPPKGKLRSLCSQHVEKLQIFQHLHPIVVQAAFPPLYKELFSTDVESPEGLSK
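A Gal4/UAS one-hybrid system in insect cells: metallothionein-promoter Gal4–ROR gamma fusion plus Photinus luciferase reporter. Copper sulfate 700 uM final, 20 hr ambient incubation, luminescent detection after 10 min with reagent.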
Giardia kill = kills Giardia lamblia. Giardia lamblia trophozoite viability. activity change, % at 7.66 µM, hits read low. actives 0.15% (n = 340,000). AID 540267; in the data active = activity change below about -80%; inconclusive = between about -30% and that limit;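 note: parasites exposed to compound for two days anaerobically before the ATP read; % is set by controls: 0 for no effect and ±100 for the full control effect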
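Media and compound were dispensed first, then trophozoites at 100 cells/well; plates sat 48 hrs at 37 deg C without oxygen before ATP luminescence reagent was added and read after 15-30 min at room temperature.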
SW480 rereplic = DNA re-replication induction in SW480 cells; SW480 DNA re-replication, Hoechst DNA content imaging, 48 h; Potency, µM (titrated, usually from 46.1 µM), without a hit: top-dose re-replication activation, hits mostly activators; actives 1.8% (n = 340,000); AID 624297; note: potency is the fitted concentration of half-maximal effect; % of control where 0% means no effect; nearly all actives have a fitted effect of over 55% in size
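250 cells/well; 23 nL cpd via pin tool; 48 hr, 37 C, 5% CO2; Hoechst 40 min; imager read of total nuclear intensity, ex 405/em 500-530 nm.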
Chronic BCR inh = inhibitors of chronic active B-cell receptor signaling | ABC-DLBCL IkBa-CBG/CBR reporter, luminescence ratio, 4 h | Potency, µM (highest dose often 46.1 µM), for inactives: at the highest dose activity change, negative = inhibition, actives largely listed as inhibitors | actives 0.05% (n = 340,000); active = well fitted inhibition curve with a large enough effect in the signal ratio, with a control signal flat, not every such curve was filed as active; inconclusive = small, poorly fitted or top-dose-only effect, or effect the other way, or a change in a side signal; the % refers to the signal ratio;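 note: potency is the fitted concentration of half-maximal effect; plate controls were basal doxycycline-induced cells for no effect and cells given 10 µM MG132 for full effect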
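Cell line TMD8 (human ABC DLBCL), stably expressing tet-inducible CBG68-IkBa fusion and CBR; IMDM/0.5% FBS; cpd up to 46 uM; dox induction, 4 h, 37C/5% CO2; dual luminescence; green/red ratio; MG132 control.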
Starred values were filed as active, the others as inactive; ? = inconclusive; nt = no result given; [ ] = dose if it differs, or a comment. Only some compounds are listed: those with a hit (about 8.3% of all), similar ones and a draw of the others. Unless noted, calls come from the whole dose curve; as a rule, active = well fitted curve in the direction sought with a large enough effect; inconclusive = small, poorly fitted or top-dose-only effect, or another doubt; inactive = no such curve, though single readings can be large; an effect the other way counts as inactive or inconclusive.

SMILES | Gal4-VP16 FLuc | MCF10A rerep | RORgamma inh | Giardia kill | SW480 rereplic | Chronic BCR inh
Cc1cccc(C)c1NC(=S)N/N=C/c1ccc(C(=O)O)cc1 | -0.9% | 10.3% | -28.6% | 10.6 | ? | -0.2%
COc1ccc(NC(=O)CCCN2C(=O)/C(=C\c3ccco3)SC2=S)cc1 | ? | ? | 11.2µM* | 9.6 | ? | ?
CCOc1ccc(C(=O)NC(=S)Nc2cccc(NC(=O)c3ccco3)c2)cc1[N+](=O)[O-] | 7.08µM* | ? | 6.31µM* | 3.4 | 16.5% | -10.1%
CCCCCCCCNC(=O)/C(C#N)=C/c1ccccc1[N+](=O)[O-] | 7.94µM* | ? | 3.16µM* | -1.0 | -38.6% | -29.0%
CCN1CCN(c2ccc(NC(=O)c3ccc4c(c3)OCCO4)cc2C)CC1 | nt | -11.1% | nt | -23.4 | -0.8% | 7.5%
COc1ccc(OC)c2c(C)cc(C)nc12 | -1.0% | -28.6% | 12.6µM* | -26.0 | 2.5% | ?
CC(=O)c1nc2ccccc2n1CCc1ccccc1 | 2.6% | 1.84µM* | -3.4% | -17.0 | -21.5% | -3.1%
COc1ccc(C(=O)N2CCN(c3cccc(Cl)c3)CC2)cc1S(=O)(=O)NC1CC1 | nt | 23.1µM* | nt | 25.2 | 23.7% | 6.0%
COc1ccc(/C=C/c2ccc3cccc(O)c3n2)c(OC)c1OC | ? | 1.64µM* | 3.16µM* | 9.4 | ? | ?
CC(C)Nc1cc(C(F)(F)F)nc(-c2ccccn2)n1 | 6.31µM* | 0.1% | 1µM* | -5.5 | -4.7% | ?
CC(C)N=c1scc(-c2ccco2)n1/N=C/c1ccc(O)c(O)c1 | 15.8µM* | ? | 1.41µM* | -16.1 | 3.0% | ?
Cc1cc(C)c2nc(N3CCC(C(=O)N4CCN(C(=O)c5ccco5)CC4)CC3)sc2c1 | 1.7% | 10.8% | 3.8% | 9.9 | 0.8% | 6.4%
Cc1nn(CCC(=O)NNC(=S)Nc2ccc(F)cc2)c(C)c1Br | ? | 5.9% | 0.891µM* | 6.5 | 8.0% | ?
COc1ccc(C(C[N+](=O)[O-])c2c(-c3ccccc3)cc3ccccn23)cc1OC (centres undefined) | ? | 20.6µM* | 8.91µM* | -8.9 | ? | nt
CCOc1cc(C(=O)NCc2ccc3c(c2)OCO3)cc(OCC)c1OCC | 5.4% | 4.9% | 17.8% | 6.8 | 12.1% | -3.9%
CCN(CC)c1ccc(S(=O)(=O)Nc2cc(Cl)ccc2Cl)cc1NC(=S)NC(=O)C1CCCC1 | 22.4µM* | 11.6µM* | 5.01µM* | 4.0 | 7.3% | 9.6%
Fc1ccc(-c2nc3ccccn3c2NCc2ccc3c(c2)OCO3)cc1 | -21.9% | 11.2µM* | ? | -15.8 | ? | 9.1%
CC(C)(C)c1ccc(OC2C(O)COC2/C=C/C#Cc2ccccc2)cc1 (centres undefined) | 14.8%[10 µM] | nt | 12.5%[10 µM] | nt | nt | nt
CCn1c2ccccc2c2cc(NC(=O)c3cccc(OC)c3)ccc21 | -0.6% | ? | ? | -11.5 | 7.94µM* | ?
C[C@H](NC(=O)c1nc[nH]c1C(=O)N[C@@H](Cc1ccccc1)C(=O)OCc1ccccc1)C(=O)OC(C)(C)C | ? | 23.3% | ? | -1.8 | 1.4% | ?
Cc1cc(C(=O)N2CCN(c3ncccn3)CC2)cs1 | -3.3% | -3.2% | 7.2% | 11.7 | -8.9% | 0.9%
CC1CCCCC1NC(=O)COCc1cc(-c2cccs2)on1 (centres undefined) | 7.1% | -4.2% | 8.4% | 5.2 | -25.4% | 0.0%
O=C1CCC(c2ccccc2)N1c1ccccc1 (centres undefined) | nt | -1.3% | nt | -2.2 | -7.8% | nt
C=CCN(c1ccccc1)S(=O)(=O)c1cccc(C(=O)N2CC(C)CC(C)C2)c1 (centres undefined) | 1.7% | 10.3µM* | 5.3% | -9.1 | ? | 9.1%
O=C(NCC(=O)N1CCN(Cc2ccccc2)CC1)c1cc(Cl)cc([N+](=O)[O-])c1 | nt | -11.4% | nt | 2.4 | -9.0% | -2.2%
SMILES | Gal4-VP16 FLuc | MCF10A rerep | RORgamma inh | Giardia kill | SW480 rereplic | Chronic BCR inh
COc1ccc(CN2CCNC(=O)C2CC(=O)N2CCCCO2)cc1OC (centres undefined) | 12.8% | -20.2% | 6.8% | ? | -22.9% | -18.4%
Cc1cccc(NC(=S)NCC2CCCO2)c1 (centres undefined) | ? | -4.3% | ? | -16.8 | 3.5% | ?
CC(=O)C1=C(C)Nc2ncnn2C1c1cccc(O)c1 (centres undefined) | 0.9% | -1.4% | -29.6% | -6.4 | -10.0% | 3.8%
COc1cc(/C=N/Nc2ccccn2)ccc1O | ? | 0.1% | ? | -6.3 | -4.8% | ?
ClCc1nnc(-c2cc3c(s2)CCCC3)o1 | ? | ? | 6.31µM* | -0.7 | 169.8% | ?
CCc1sc(C(=O)Nc2nc(C)cs2)cc1C | 11.2µM* | 12.1% | 5.01µM* | 3.1 | -1.1% | ?
Cc1ccc(C(=O)NCc2cccnc2)cc1S(=O)(=O)N1CCCCCC1 | 7.5% | -4.2% | -0.6% | -10.1 | -5.0% | -4.2%
CCCCNC(=O)CSc1nc2ccc(N3CCOCC3)cc2c(=O)n1CCc1ccccc1 | 7.94µM* | 5.3% | 7.94µM* | 0.9 | -3.1% | ?
O=C(O)CCC(=O)OCCCc1cc2ccccc2c(=O)o1 | nt | -2.0% | nt | -10.8 | 1.3% | -1.8%
O=C(O)c1oc2ccccc2c1CSc1ccc(Cl)cc1 | 6.6% | ? | -20.4% | -13.0 | 1.6% | ?
CCCCn1c(N)c(N(Cc2ccccc2OC)C(=O)COc2ccc(C)cc2)c(=O)[nH]c1=O | nt | 2.5% | nt | -10.2 | -5.7% | 11.5%
NC(=O)COc1ccc(/C=C2\C(=O)ON=C2c2ccccc2)cc1 | nt | ? | nt | -9.0 | ? | 7.2%
Cn1cc(/C=N/NC(=O)c2cccc([N+](=O)[O-])c2)c2ccccc21 | ? | 9.0% | 0.501µM* | 3.7 | 0.0% | -3.8%
O=C(NC(=S)Nc1ccc(Br)cc1)C1CCCCC1 | 7.94µM* | 11.0% | 5.01µM* | -5.7 | 17.9% | ?
Cn1cc(C(=O)c2ccc(Cl)cc2Cl)cc1C(=O)N/N=C(\N)COc1ccc(Cl)cc1Cl | 3.98µM* | ? | 1.41µM* | -12.1 | 9.2µM* | -8.0%
CCc1ccccc1NC(=O)c1ccc([N+](=O)[O-])s1 | 6.2% | ? | 14.1µM* | ? | ? | 8.7%
COc1cc(NC(=S)NCc2ccco2)cc(OC)c1OC | 20µM* | 4.0% | 11.2µM* | -6.6 | -0.5% | ?
COc1ccc(N2CCN(C(=S)NC(=O)c3cccs3)CC2)c([N+](=O)[O-])c1 | 1.41µM* | 19.0% | 0.316µM* | 2.2 | 0.3% | ?
Cc1cc(O)ccc1N/C=C(\C#N)c1nc2ccccc2o1 | -12.6% | 18.4µM* | 14.1% | 3.5 | ? | ?
COCCCNC(=S)N1CCCN(c2nc3c(C)c(C)ccc3cc2C#N)CC1 | -7.7% | -3.8% | -12.2% | 5.0 | 6.5% | -22.4%

From PubChem
